# PubChem BioAssay
# A number with no mark means an inactive call. The source made the active and inactive calls.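 Rule for the calls, unless noted: active = mean inhibition above 46.68%, the untreated control wells mean plus 3 SD; inactive = the rest.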
# Key:
# [1] = molecular target: Nuclear receptor coactivator 1 (Homo sapiens) (UniProt Q15788); test: NCOA1 GAL4-fusion reporter inhibition – cell-based, luminescence, quadruplicate, confirmation (AID 588820); conditions: HEK293 GAL4-SRC1 luciferase reporter, at 3.6 µM, active compounds read high;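 note: 0% = DMSO wells and 100% = gossypol 36 µM treated wells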
# Sequence of Nuclear receptor coactivator 1 (Homo sapiens) (Q15788 whole entry, looked up, the tested form may be a part): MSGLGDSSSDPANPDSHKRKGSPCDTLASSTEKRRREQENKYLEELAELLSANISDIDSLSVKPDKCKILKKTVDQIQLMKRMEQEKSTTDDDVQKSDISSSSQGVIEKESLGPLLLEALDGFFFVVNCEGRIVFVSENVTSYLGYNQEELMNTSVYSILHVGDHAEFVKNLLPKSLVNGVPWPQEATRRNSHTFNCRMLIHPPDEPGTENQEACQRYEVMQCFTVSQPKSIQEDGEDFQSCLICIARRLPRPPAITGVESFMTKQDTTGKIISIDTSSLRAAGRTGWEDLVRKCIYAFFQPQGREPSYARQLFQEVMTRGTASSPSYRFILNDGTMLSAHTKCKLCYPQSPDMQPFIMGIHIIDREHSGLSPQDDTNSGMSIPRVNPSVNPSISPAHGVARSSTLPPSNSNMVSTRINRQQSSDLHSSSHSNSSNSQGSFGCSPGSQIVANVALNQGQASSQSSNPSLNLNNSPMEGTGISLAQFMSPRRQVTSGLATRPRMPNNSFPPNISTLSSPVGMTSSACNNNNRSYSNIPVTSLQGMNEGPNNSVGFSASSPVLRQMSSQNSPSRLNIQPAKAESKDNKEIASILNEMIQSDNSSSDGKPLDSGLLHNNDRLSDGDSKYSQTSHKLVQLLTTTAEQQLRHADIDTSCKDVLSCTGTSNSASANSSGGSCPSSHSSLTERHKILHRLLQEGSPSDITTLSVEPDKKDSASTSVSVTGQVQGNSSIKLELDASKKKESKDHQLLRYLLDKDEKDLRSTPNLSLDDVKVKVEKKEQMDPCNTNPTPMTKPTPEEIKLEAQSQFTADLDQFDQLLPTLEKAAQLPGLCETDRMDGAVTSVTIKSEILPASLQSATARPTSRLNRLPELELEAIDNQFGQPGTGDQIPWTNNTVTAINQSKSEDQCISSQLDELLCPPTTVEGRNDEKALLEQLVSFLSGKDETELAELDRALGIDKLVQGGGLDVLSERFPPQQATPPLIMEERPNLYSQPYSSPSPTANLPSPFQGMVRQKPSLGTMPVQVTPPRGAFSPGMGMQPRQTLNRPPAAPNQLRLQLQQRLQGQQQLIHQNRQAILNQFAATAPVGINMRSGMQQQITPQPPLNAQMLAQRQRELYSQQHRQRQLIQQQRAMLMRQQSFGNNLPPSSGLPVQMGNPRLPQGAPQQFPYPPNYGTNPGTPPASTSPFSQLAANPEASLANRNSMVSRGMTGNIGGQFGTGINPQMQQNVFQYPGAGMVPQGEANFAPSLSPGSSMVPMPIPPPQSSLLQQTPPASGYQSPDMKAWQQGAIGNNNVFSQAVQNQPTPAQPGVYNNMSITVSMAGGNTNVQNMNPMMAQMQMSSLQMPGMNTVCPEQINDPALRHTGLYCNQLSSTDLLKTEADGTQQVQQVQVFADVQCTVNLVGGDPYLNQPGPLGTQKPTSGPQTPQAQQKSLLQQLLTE
# [2] = repression of VP16-driven luciferase reporter – cell-based, luminescence, high throughput, counter-screen for SRC1 inhibitor project (AID 588824; in the data active = inhibition above about 25%); conditions: cell-based VP16 transactivation luciferase luminescence; at 3.6 µM; active compounds read high
Structure (SMILES),inhibition [1],inhibition [2]
COc1cc(C(=O)Nc2cccc(-c3cn4cccnc4n3)c2)cc(OC)c1OC,-27.4%,-27.3%
Cc1csc(NC(=O)c2cc(-c3ccccc3)nc3ccccc23)n1,7.56%,1.79%
COc1ccc(CNC(=O)c2cc3c(C)nc4ccccc4c3o2)c(OC)c1,-5.62%,22.3%
O=c1c2ccccc2oc2ccc(C#CC3(O)CCCCC3)cc12,-38.7%,-23.9%
Cc1ccc(-n2ccc(-c3nn(-c4ccccc4)ccc3=O)n2)cc1,6.13%,13.3%
CCOC(=O)N1CCC(N(CCN(C)C)C(=S)Nc2ccccc2OCC)CC1,-21.5%,4.03%
COc1cc(C(c2sc3nc(C)nn3c2O)N2CCc3ccccc3C2)cc(OC)c1OC (stereo not given),-4.8%,-0.57%
CCCCc1ccc(NC(=O)Nc2c(C)n(C)n(-c3ccccc3)c2=O)cc1,-11%,7.24%
c1ccc(Cc2nnc3sc(-c4ccncc4)nn23)cc1,5.92%,-1.52%
COc1ccc(N2CCN(C(=O)c3oc4ccccc4c3NC(=O)CCc3cc(OC)no3)CC2)cc1,1.78%,-3.04%
CCC(C)OC(=O)C[N+](C)(C)CCOC1CC2CCC1(C)C2(C)C (stereo not given),5.52%,2.28%
CC(=O)/C(=C/c1ccccc1)C(=O)Nc1ccccc1C,5.97%,23.8%
C[C@H]1Cn2cnc(C(=O)Nc3cccc(Cl)c3)c2C(=O)N1,61.2% (active),34% (active)
Cc1ccccc1NC(=S)NNC(=O)c1csc2c1CCC(C)C2 (stereo not given),-45.9%,-23%
CNC(=O)CCCN1C(=O)c2ccccc2Sc2ncccc21,-2.17%,-3.21%
CN1OC[C@@H]2CN(C(=S)NCCc3ccccc3)[C@H](c3ccc(-n4ccnc4)cc3)C[C@@H]21,-1.96%,-0.23%
CC(=O)Nc1ccc(NC(=O)C2Cc3c(-c4ccco4)ccnc3O2)cc1 (stereo not given),3.04%,8.12%
O=C(CC1CCC1)Nc1cccc2c([N+](=O)[O-])cccc12,9.39%,-5.85%
COc1ccccc1CNC(=O)Cn1nnnc1CN(C)C(C)C,-0.61%,9.79%
O=C(CSC1=NS(=O)(=O)c2cc(Cl)ccc2N1)Nc1ccccc1C(F)(F)F,-22.4%,-12.3%
N#Cc1c(-c2ccccc2)c(C#N)c2nc3ccccc3n2c1N,15.8%,17.8%
CCN(CC(=O)Nc1ccccc1C(F)(F)F)C(=O)c1ccc2[nH]c3c(c2c1)CC(C)CC3 (stereo not given),-11.7%,-8.04%
CCc1ccc(NC(=O)C2CCN(S(=O)(=O)c3ccc4c(c3)CC(C)N4C(C)=O)CC2)cc1 (stereo not given),-7.12%,12.7%
FC(F)(F)c1cccc(Oc2ccc3c(C(F)(F)F)cc(C(F)(F)F)nc3n2)c1,-2.81%,-6.43%

Structure (SMILES),inhibition [1],inhibition [2]
CCOc1ccccc1N1CCN(CC(=O)NC(C)c2ccccc2)CC1 (stereo not given),-9.98%,0.65%
COc1ccc(CCC(=O)Nc2ccc(Cl)c(S(=O)(=O)N3CCCC3)c2)cc1,12.1%,27.8% (active)
Cc1cc(NC(=O)CN2CCN(S(=O)(=O)c3ccc4ccccc4c3)CC2)no1,-3.08%,-1.04%
COc1ccc(Cc2nnc(SCC(=O)Nc3ccc(C)c(Cl)c3)[nH]c2=O)cc1,6.82%,7.22%
CC(CNC(=O)c1cc(COc2ccc3ncccc3c2)on1)c1ccccc1 (stereo not given),-0.59%,3.38%
NC(=O)c1ccc(N2CCN(S(=O)(=O)c3ccccc3)CC2)c([N+](=O)[O-])c1,-20.8%,31.9% (active)
CCOC(=O)c1c(NC(=O)COc2ccccc2C#N)sc2c1CC(C)(C)NC2(C)C,-41.5%,-13.1%
O=C(NCCC(=O)N1CCCC(C(F)(F)F)C1)c1ccc(Br)cc1 (stereo not given),-7.52%,-9.82%
O=S(=O)(NCc1ccncc1)c1ccc(Br)s1,-15.5%,28.8% (active)
COc1ccc(Nc2cc(C)nc(NCc3ccccc3)n2)cc1,12.3%,23.2%
O=C(CN1C(=O)CCC1=O)Nc1ccc(S(=O)(=O)N2CCOCC2)cc1,-20.2%,4.05%
CCN1CCN(c2ccc(S(=O)(=O)N3CCCCC3)cc2NC(=O)/C=C/c2cc(OC)ccc2OC)CC1,-0.69%,7.17%
O=C(CN1C(=O)COc2ccccc21)Nc1ccccc1F,-26%,1.99%
Cc1nn(-c2ccccc2)c(C)c1NC(=O)COC(=O)C1CC(=O)N(CCc2ccccc2)C1 (stereo not given),-14.4%,2.89%
CCOC(=O)c1ccc(S(=O)(=O)N2CCN(C(C)=O)CC2)cc1,-14.4%,-6.09%
c1ccc2c(c1)ccc1ncccc12,1.02%,6.62%
COC(=O)c1cc2ccccn2c2c(C(=O)OC)c(C(=O)OC)cc1-2,-58.3%,-27.2%
CCOC(=O)C1=C[C@@H](CC)N(S(=O)(=O)c2ccc([N+](=O)[O-])cc2)[C@H]1c1ccccc1,-2.32%,-3.27%
Cc1oc(-c2ccc(Cl)cc2)nc1CS(=O)CC(=O)NCCCN1CCN(Cc2ccccc2)CC1 (stereo not given),-11%,27.4% (active)
Cc1cc(Br)cn2c(Cc3ccsc3)c(-c3ccc(F)cc3)nc12,6.68%,-0.27%
COc1ccc(OC)c(S(=O)(=O)N2CCN(c3ccccc3)CC2)c1,-2.63%,-1.07%
O=C(Nc1cc(Cl)ccc1N1CCOCC1)c1ccco1,1.28%,-5.91%
COc1ccc(-c2csc(NC(=O)c3ccccc3NS(=O)(=O)c3ccc(C)cc3)n2)cc1,19.3%,30.8% (active)
Cc1c(C(=O)N2CCN(Cc3ccc4c(c3)OCO4)CC2)sc2ncnc(N3CCN(c4ccccc4)CC3)c12,11.3%,19.7%

Structure (SMILES),inhibition [1],inhibition [2]
O=C(COC(=O)c1c(Cl)cccc1Cl)Nc1cc(Cl)ccc1Oc1ccccc1,-14.1%,4.43%
COc1ccc(CN(CC(=O)NCc2ccccc2)C(=O)CCC(=O)Nc2cc(C)ccn2)cc1,-7.07%,0.36%
Nc1nc(Cl)nc2ccc(Br)cc12,-6.1%,-0.41%
COc1ccc(NC(=O)/C(C#N)=C\c2cc(C)n(-c3ccc4c(c3)OCO4)c2C)cc1,-34.8%,30.7% (active)
CCOc1ccc(-c2nnc3ccc(SCC(=O)NCc4ccco4)nn23)cc1,-6.9%,-3.63%
CC[n+]1c(/C=C/Nc2ccccc2)oc2ccccc21,36.7%,28.5% (active)
CN1C(=O)C(O)(C2CCCCCC2=O)c2ccccc21 (stereo not given),-7.54%,-0.98%
Cc1noc(C)c1COC(=O)CCN1c2ccccc2Sc2ccccc21,0.23%,-13.4%
CCN1C(=O)c2cccc3c(S(=O)(=O)Nc4ccc(O)c(C(=O)O)c4)ccc1c23,5.84%,-15.2%
Nc1c(Cl)ncnc1NCCc1ccc(O)cc1,-6.45%,27.9% (active)
CC(C)(CNC(=O)c1ccc(-c2cccc(C(F)(F)F)c2)o1)N1CCOCC1,-2.1%,-0.96%
CN1CCN(c2nc(-c3cccs3)nc3ccccc23)CC1,14.3%,10%
Cc1ccccc1-c1ccc(CN2C(C)C(=O)N(Cc3cn(Cc4ccco4)nn3)CCS2(=O)=O)cc1 (stereo not given),7.13%,6.95%
COc1ccccc1C(=O)N(Cc1ccc(C)o1)C1CCS(=O)(=O)C1 (stereo not given),-7.5%,3.3%
COc1ccc(NC(=O)C2CCN(c3cnccn3)CC2)cc1Cl,1.5%,1.48%
O=C(Nc1ccccc1N1CCOCC1)c1ccc(N2CCOCC2)c([N+](=O)[O-])c1,-19.5%,-16.2%
C/C(=N\NC(=O)Cc1ccc(Cl)cc1)c1ccccn1,-28.3%,23.3%
COc1ccc(CNC(=O)c2ccc(N3CCC4(CC3)CC(c3ccc(Cl)cc3)=NO4)c([N+](=O)[O-])c2)cc1,6.27%,28.2% (active)
CCOC(=O)C1=C(COC(=O)Cc2ccc(Br)cc2)NC(=O)NC1C (stereo not given),-7.28%,-12.6%
Cn1ccnc1SCC(=O)NC1(C#N)CCCCC1,-19.4%,-3.8%
O=C(NCc1cccc(C(F)(F)F)c1)c1csc([C@@H]2O[C@H](CO)[C@H](O)[C@H](O)[C@H]2O)n1,-9.94%,-4.13%
CC(OC(=O)CSCC(=O)Nc1ccc(Cl)cc1)C(=O)N(C)Cc1ccccc1 (stereo not given),-7.38%,1.96%
